This test has as its system HT29 RNF43 G659fs (RNF43 659mut, CRISPR-edited). Put plainly: cell viability activity relative to DMSO (negative = inhibition); higher = more viable cells (less growth inhibition). The settings on record: 5 µM; 96 h. The method, then: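 Broad Repurposing Library primary screen at a single dose of 5 uM. HT29 sg-Ctrl and HT29 RNF43 G659fs CRISPR-edited isogenic cells were seeded at 2500 cells/well in 384-well plates in duplicate and treated for 96 h. Viability was read by CellTiter-Glo and reported as % activity relative to DMSO, with MG132 as the positive control (negative = growth inhibition).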
Take `COC(=O)Nc1nc2cc(C(=O)c3ccc(F)cc3)ccc2[nH]1`: the cell viability activity is -46.6%.

For the compound `COc1cc2c(Nc3ccc(Cl)c(Cl)c3F)ncnc2cc1OC[C@@H]1C[C@@H]2CN(C)C[C@@H]2C1`, the cell viability activity is -90.6%.

On to `CCCCCCCCCc1ccc(OCCOCCOCCOCCOCCOCCOCCOCCOCCO)cc1`, for which the cell viability activity was -55.9%.

Turning to `COc1c/c(=C2\C=c3ccccc3=N2)[nH]/c1=C\c1[nH]c(C)cc1C`, the cell viability activity was -93.8%.

Consider `CN(C)CCOc1ccc(/C(=C(/CCCl)c2ccccc2)c2ccccc2)cc1`, for which the cell viability activity is -85.2%.

With `CN(C)C/C=C/C(=O)Nc1cccc(C(=O)Nc2cccc(Nc3ncc(Cl)c(-c4c[nH]c5ccccc45)n3)c2)c1`, the cell viability activity is -91.7%.

In the case of `CCCCC(=O)OCC(=O)[C@]1(O)Cc2c(O)c3c(c(O)c2[C@@H](O[C@H]2C[C@H](NC(=O)C(F)(F)F)[C@H](O)[C@H](C)O2)C1)C(=O)c1c(OC)cccc1C3=O`, the cell viability activity was -48.2%.

For `O=C(NC1CCN(CCCCC2(C(=O)NCC(F)(F)F)c3ccccc3-c3ccccc32)CC1)c1ccccc1-c1ccc(C(F)(F)F)cc1`, the cell viability activity was -95.7%.

As to `CCOc1ccc(Cc2nccc3cc(OCC)c(OCC)cc23)cc1OCC`, the cell viability activity is -32.7%.

Turning to `CN(C)C/C=C/C(=O)Nc1ccc(C(=O)Nc2cccc(Nc3ncc(Cl)c(-c4c[nH]c5ccccc45)n3)c2)cc1`, the cell viability activity is -87.2%.

As to `Cn1ncc(Cl)c1-c1cc(C(=O)N[C@H](CN)Cc2ccc(F)c(F)c2)oc1Cl`, the cell viability activity is -70.4%.

For `CC[C@]1(O)C[C@H]2CN(CCc3c([nH]c4ccccc34)[C@@](C(=O)OC)(c3cc4c(cc3OC)N(C=O)[C@H]3[C@@](O)(C(=O)OC)[C@H](OC(C)=O)[C@]5(CC)C=CCN6CC[C@]43[C@@H]65)C2)C1`, the cell viability activity is -28.3%.

Regarding `O=C(NOCCO)c1cc(CN2OCCCC2=O)c(F)c(F)c1Nc1ccc(I)cc1F`, the cell viability activity is -76.5%.

With `CN(c1ncccc1CNc1nc(Nc2ccc3c(c2)CC(=O)N3)ncc1C(F)(F)F)S(C)(=O)=O`, the cell viability activity is -83.7%.

Consider `CCOc1cc2ncc(C#N)c(Nc3ccc(F)c(Cl)c3)c2cc1NC(=O)/C=C/CN(C)C`, for which the cell viability activity was -77.4%.

In the case of `C#Cc1cccc(Nc2ncnc3cc(OC)c(OCCCCCCC(=O)NO)cc23)c1`, the cell viability activity was -90.3%.

On to `Cc1cc(OCc2nc(-c3ccccc3Cl)cs2)ccc1OCC(=O)O`, for which the cell viability activity is -41.6%.

On to `CCN1CCN(c2ccc(C(C)(C)NC(=O)c3cc4[nH]c5ccccc5c(=O)c4cc3F)cn2)CC1`, for which the cell viability activity was -45.9%.

For `COc1cc(Nc2ncc(F)c(Nc3ccc4c(n3)NC(=O)C(C)(C)O4)n2)cc(OC)c1OC`, the cell viability activity is -46.5%.

For the compound `CC1(C)CC(Oc2ccc(-c3ccc(-c4cn[nH]c4)cc3O)nn2)CC(C)(C)N1`, the cell viability activity is -77%.

As to `Cc1nc(-c2cn3c(n2)-c2ccc(-c4cnn(C(C)(C)C(N)=O)c4)cc2OCC3)n(C(C)C)n1`, the cell viability activity is -53.2%.

Consider `Cc1ccc(-n2nc(C(C)(C)C)cc2NC(=O)NCc2cc(F)ccc2Oc2ccc3c(cnn3CCO)c2)cc1`, for which the cell viability activity was -36.7%.

Take `CCN(CC)c1ccc(C(=C2C=CC(=[N+](CC)CC)C=C2)c2ccccc2)cc1`: the cell viability activity was -97.7%.

With `Cn1c(Nc2ccc(C(F)(F)F)cc2)nc2cc(Oc3ccnc(-c4ncc(C(F)(F)F)[nH]4)c3)ccc21`, the cell viability activity is -82%.

Consider `Cc1ccccc1N(C)C(=O)c1ccc([S+]([O-])c2nccs2)c([N+](=O)[O-])c1` (stereo not given), for which the cell viability activity was -49.2%.

For `CS(=O)(=O)N1CCN(Cc2cc3nc(-c4cccc5[nH]ncc45)nc(N4CCOCC4)c3s2)CC1`, the cell viability activity was -62.8%.

`COc1cc(N2CCC(N3CCN(C)CC3)CC2)ccc1Nc1ncc(Cl)c(Nc2ccccc2P(C)(C)=O)n1`: the cell viability activity is -82.9%.

On to `CC(=O)N(O)CCCCCNC(=O)CCC(=O)N(O)CCCCCNC(=O)CCC(=O)N(O)CCCCCN`, for which the cell viability activity was -56.3%.

Take `NS(=O)(=O)C#Cc1ccccc1`: the cell viability activity is -68.8%.

In the case of `COc1cccc(-c2cc(F)ccc2[C@H]2Cc3nc(N)nc(C)c3C(=O)N2)n1`, the cell viability activity was -82.4%.

For the compound `COc1ccc(NC(=O)c2ccc(-c3ccc(-c4noc(C)n4)cc3C)cc2)cc1N1CCN(C)CC1`, the cell viability activity is -61%.

For `Cc1cc(Nc2ncc(Cl)c(Nc3ccccc3S(=O)(=O)C(C)C)n2)c(OC(C)C)cc1C1CCNCC1`, the cell viability activity is -97.2%.

For the compound `Cn1cc(C2=C(c3cn(CCCSC(=N)N)c4ccccc34)C(=O)NC2=O)c2ccccc21`, the cell viability activity is -81.3%.

On to `O=C1[C@H](Cc2ccc(O)cc2)N2C(=O)CCN(C(=O)NCc3ccccc3)[C@H]2CN1Cc1cccc2ccccc12`, for which the cell viability activity is -58.4%.

On to `COc1ccc(-c2cc3c(C)nc(N)nc3n([C@H]3CC[C@H](OCCO)CC3)c2=O)cn1`, for which the cell viability activity was -94%.

For the compound `O=C(Nc1ccccc1-c1cn2c(CN3CCNCC3)csc2n1)c1cnc2ccccc2n1`, the cell viability activity was -74.8%.

`CC(=O)O[C@@]12CO[C@@H]1C[C@H](O)[C@@]1(C)C(=O)[C@H](O)C3=C(C)[C@@H](OC(=O)[C@H](O)[C@@H](NC(=O)OC(C)(C)C)c4ccccc4)C[C@@](O)([C@@H](OC(=O)c4ccccc4)[C@H]21)C3(C)C`: the cell viability activity was -58.2%.

With `Nc1ccn([C@@H]2O[C@H](CO)[C@@H](O)C2(F)F)c(=O)n1`, the cell viability activity was -63.6%.

With `CC(=O)NCC(=O)N1[C@@H]2CC[C@H]1c1ccc(Nc3ncc(C(F)(F)F)c(NC4CCC4)n3)cc12`, the cell viability activity is -41.1%.

For `C/C(=C\c1csc(C)n1)[C@@H]1C[C@@H]2O[C@]2(C)CCC[C@H](C)[C@H](O)[C@@H](C)C(=O)C(C)(C)[C@@H](O)CC(=O)N1`, the cell viability activity was -42.8%.

For the origin of these results see the supplement of paper PMC9177965.
